Experimental data: PubChem BioAssay (EPA / NIEHS)
Records with an inconclusive call do not appear. Activity calls are given as the source filed them. Rule for the calls: active = hit-call score of the fitted dose curve at least 0.9, where 1 is the maximum; inconclusive = response in the unintended direction; inactive = score below 0.9.

Assay: Tanguay_ZF_120hpf_EYE_legacy: (Legacy) Oregon State University Tanguay Lab 120 Hour Post-fertilization zebrafish Assay for Eye Malformation (AID 2283636);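 note: binary presence or absence of eye malformation scored by brightfield in 120 hpf larvae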
Description: Tanguay_ZF_120hpf_legacy is a whole embryo, multiplexed endpoint assay using zebrafish larvae exposed for 120 hours post fertilization on a 96-well plate.Tanguay_ZF_120hpf_EYE_legacy is one of one assay component(s) measured or calculated from the Tanguay_ZF_120hpf_legacy assay. It is designed to make measurements of zebrafish development as detected with brightfield microscopy of developing zebrafish embryos.Data from the assay component Tanguay_ZF_120hpf_EYE_legacy was analyzed into 1 assay endpoints. This assay endpoint, Tanguay_ZF_120hpf_EYE_legacy, was analyzed in the positive analysis fitting direction relative to DMSO as the negative control and baseline of activity. Using a type of morphology reporter, gain-of-signal activity can be used to understand changes in developmentals as they relate to the whole embryo. To generalize the intended target to other relatable targets, this assay endpoint is annotated to the zebrafish development intended target family, where the subfamily is embryonic eye development.
Zebrafish husbandry: Tropical 5D wild-type adult zebrafish were housed in at an approximate density of 1000 per 100 gallon tank at the Sinnhuber Aquatic Research Laboratory, Oregon State University, Corvallis, OR. Each tank was kept at standard laboratory conditions of 28C on a 14-h light/10-h dark photoperiod in fish water consisting of reverse osmosis water supplemented with a commercially available salt (Instant Ocean). Spawning funnels were placed into the tanks the night prior, and embryos were collected and staged. To increase bioavailability, the chorion was enzymatically removed using pronase (63.6mg/ml, >/= 3.5U/mg, Sigma-Aldrich: P5147) at 4 hours post fertilization (hpf) using a custom automated dechorionator.Chemical exposures: Six hpf dechorionated embryos were placed 1 embryo per well in a 96-well plate prefilled with 90 ul of EM using automated embryo placement systems (AEPS). Ten microliters of each row of dilution plate 2 was added to 2 exposure plates. The final DMSO concentration used was 0.64% (vol/vol). Thirty-two embryos were also exposed to 5uM trimethyltin chloride (positive control). Plates were sealed to prevent evaporation and foil covered to reduce light exposure and kept in a 28C incubator. Embryos were statically exposed until 120 hpf. At 24 hpf, embryos were assessed for photomotor response using a custom photomotor response analysis tool (PRAT) and for developmental toxicity endpoints (MO24: mortality at 24 hpf, DP: developmental progression, SM: spontaneous movement, and NC: notochord distortion). At 120 hpf, locomotor activity was measured using Viewpoint Zebralab and assessed for 18 endpoints. Zebrafish acquisition and analysis program (ZAAP), a custom program designed to inventory, acquire, and manage zebrafish data, was used to collect developmental endpoints as either present or absent (i.e., binary responses were recorded). If mortality occurred for an embryo (at either 24 or 120 hpf), the non-mortality endpoints were not measured.
For `CCOP(=S)(OCC)Oc1nc(Cl)n(C(C)C)n1`, the outcome was “inactive”. With `CCN(CC)c1nc(C)cc(OP(=S)(OC)OC)n1` the outcome was “inactive”. In the case of `Cn1c(-c2ccccc2)cc(-c2ccccc2)[n+]1C`, the outcome is reported as “inactive”. For `CCCCOCN(C(=O)CCl)c1c(CC)cccc1CC`, the outcome was “inactive”. For `O=P(O)(O)CCCl`, the outcome was “inactive”. With `O=C(O)c1c(Cl)ccc2cc(Cl)cnc12` the outcome was “inactive”. In the case of `Cc1ccc(N=CN(C)C=Nc2ccc(C)cc2C)c(C)c1`, the outcome is reported as “inactive”. For `CCOc1nc(C(Cl)(Cl)Cl)ns1`, the outcome was “inactive”. For `COP(=S)(OC)SCn1nnc2ccccc2c1=O`, the outcome was “inactive”. For `Clc1nc(Cl)nc(Nc2ccccc2Cl)n1`, the outcome was “inactive”. For `N#Cc1c[nH]cc1-c1cccc2c1OC(F)(F)O2`, the outcome was “inactive”. For `COc1cc(OC)nc(NC(=O)NS(=O)(=O)c2ncccc2OCC(F)(F)F)n1`, the outcome was “inactive”. In the case of `CCNC(=O)NC(=O)C(C#N)=NOC`, the AC50 is reported as 51.5 µM (active). With `CCOc1cc(C(C)(C)C)ccc1C1COC(c2c(F)cccc2F)=N1` (stereo not given) the outcome was “inactive”. In the case of `Cc1c(COC(=O)[C@@H]2[C@H](/C=C(\Cl)C(F)(F)F)C2(C)C)cccc1-c1ccccc1`, the outcome is reported as “inactive”. For `COC(=O)N(C(=O)N1CO[C@@]2(C(=O)OC)Cc3cc(Cl)ccc3C2=N1)c1ccc(OC(F)(F)F)cc1`, the outcome was “inactive”. With `Cc1nc(N(C)C)nc(OC(=O)N(C)C)c1C` the outcome was “inactive”. For `N#Cc1c(Cl)cccc1Cl`, the outcome was “inactive”. With `CC1(C)CON(Cc2ccccc2Cl)C1=O` the outcome was “inactive”. For `CC(C)C1(C)N=C(c2ncccc2C(=O)O)NC1=O` (stereo not given), the outcome was “inactive”. For `CC1(C)C(C=C(Cl)Cl)C1C(=O)OC(C#N)c1cccc(Oc2ccccc2)c1` (stereo not given), the AC50 was 1.82 µM (active). For `Cc1cnc(C2=NC(C)(C(C)C)C(=O)N2)c(C(=O)O)c1` (stereo not given), the outcome was “inactive”. With `CC(C)N1C(=O)N(c2ccccc2)CSC1=NC(C)(C)C` the outcome was “inactive”. For `Nc1cnn(-c2ccccc2)c(=O)c1Cl`, the outcome was “inactive”. With `CC1(C)CCC(=Cc2ccc(Cl)cc2)C1(O)Cn1cncn1` (stereo not given) the outcome was “inactive”. For `C=CCOC(=O)C(C)(C)OC(=O)c1cc(-n2c(=O)cc(C(F)(F)F)n(C)c2=O)ccc1Cl`, the outcome was “inactive”. In the case of `COP(=O)(OC)O/C(C)=C/C(=O)N(C)C`, the outcome is reported as “inactive”. In the case of `CC(C)NC(=O)N1CC(=O)N(c2cc(Cl)cc(Cl)c2)C1=O`, the outcome is reported as “inactive”. For `CSC(=O)c1c(C(F)F)nc(C(F)(F)F)c(C(=O)SC)c1CC(C)C`, the outcome was “inactive”. For `COc1cc(Cl)c(OC)cc1Cl`, the outcome was “inactive”. In the case of `CCCN(CC)CC1COC2(CCC(C(C)(C)C)CC2)O1` (stereo not given), the outcome is reported as “inactive”. In the case of `CS(=O)(=O)c1ccc(C(=O)C2C(=O)CCCC2=O)c([N+](=O)[O-])c1`, the outcome is reported as “inactive”. In the case of `CC(C)(C)C(=O)C(Oc1ccc(Cl)cc1)n1cncn1` (stereo not given), the outcome is reported as “inactive”. For `COCc1cnc(C2=NC(C)(C(C)C)C(=O)N2)c(C(=O)O)c1` (stereo not given), the outcome was “inactive”. In the case of `COc1ccc(-c2ccccc2)cc1NNC(=O)OC(C)C`, the outcome is reported as “inactive”. With `CN=C=S` the outcome was “inactive”. For `CCCCC(C#N)(Cn1cncn1)c1ccc(Cl)cc1` (stereo not given), the AC50 was 49.4 µM (active). For `N#CN=C1SCCN1Cc1ccc(Cl)nc1`, the outcome was “inactive”. With `CC(C)Oc1cccc(NC(=O)c2ccccc2C(F)(F)F)c1` the AC50 was 15.5 µM (active). In the case of `COC(=O)NC(=S)Nc1ccccc1NC(=S)NC(=O)OC`, the outcome is reported as “inactive”.
